Data: PubChem BioAssay AID720504 (National Center for Advancing Translational Sciences (NCATS), 2013)
Hit rate of the full screen: of about 360,000 compounds, about 10,000 (2.8%) were called active. About 4% were inconclusive and are not listed. The call rests on the fitted dose curve; in most records, active means well fitted inhibition curve with a large enough effect; inconclusive means small, poorly fitted or top-dose-only effect; inactive means flat fitted curve, though single readings scatter. Many of the other results were omitted from the sample, so actives are more common in it than they were.

biological target: Serine/threonine-protein kinase PLK1 (Homo sapiens) (UniProt P53350); assay: qHTS for Inhibitors of PLK1-PDB (polo-like kinase 1 - polo-box domain): Primary Screen; settings: Plk1 PBD binding of FITC phosphopeptide, fluorescence polarization; further: nearly all actives have a fitted effect of over 65% in size; on max response, negative = inhibition: series mostly up to about 57 µM
On the % scale 0 is the no-effect control and ±100 the full control effect; potency means the concentration at half of the fitted maximal effect.

Sequence of Serine/threonine-protein kinase PLK1 (Homo sapiens) (P53350 whole entry, looked up, the tested form may be a part): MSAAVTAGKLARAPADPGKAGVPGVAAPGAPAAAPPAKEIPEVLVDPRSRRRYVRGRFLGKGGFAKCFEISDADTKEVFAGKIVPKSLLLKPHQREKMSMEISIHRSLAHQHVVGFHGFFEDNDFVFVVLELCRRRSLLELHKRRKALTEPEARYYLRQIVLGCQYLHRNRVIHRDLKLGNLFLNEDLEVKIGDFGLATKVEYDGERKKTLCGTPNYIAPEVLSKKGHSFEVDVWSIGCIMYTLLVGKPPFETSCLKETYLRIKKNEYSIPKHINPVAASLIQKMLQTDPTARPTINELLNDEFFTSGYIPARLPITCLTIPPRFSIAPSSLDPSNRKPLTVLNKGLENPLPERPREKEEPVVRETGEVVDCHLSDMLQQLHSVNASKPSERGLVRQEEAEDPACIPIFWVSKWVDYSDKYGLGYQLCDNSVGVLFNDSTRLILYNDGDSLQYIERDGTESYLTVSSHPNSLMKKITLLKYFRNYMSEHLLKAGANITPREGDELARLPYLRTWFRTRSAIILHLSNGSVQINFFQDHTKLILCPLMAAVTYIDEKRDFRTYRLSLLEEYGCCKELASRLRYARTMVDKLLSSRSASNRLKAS

Row | SMILES | max response, negative = inhibition | Potency
1 | CCCn1c(C)cc(C(=O)COC(=O)c2c(C)nn(-c3ccccc3)c2C)c1C | 0.347% (inactive) | 
2 | Cc1ccc(S(=O)(=O)N2CC(=O)Nc3ccccc32)cc1C | -4.98% (inactive) | 
3 | CCCOC(=O)c1ccc(N2C(=O)c3ccccc3C2=O)cc1 | -2.78% (inactive) | 
4 | c1cc(-c2nn[nH]n2)ccc1CN1CCCCC1 | -9.14% (inactive) | 
5 | CC1(C(=O)NCc2ccccc2)CSCC(=O)N1CCCn1ccnc1 (configuration not stated) | -0.172% (inactive) | 
6 | CCC(=O)Nc1sc(C(=O)Nc2ccccc2)c(C)c1C(=O)OC | -13% (inactive) | 
7 | COc1ccc(C(C(=O)NCc2ccccc2)n2c(=O)c(-c3ccccc3)nc3ccccc32)cc1 (configuration not stated) | -13.5% (inactive) | 
8 | CCOC(=O)COc1nc(C)cc(C(F)(F)F)c1C#N | -6.94% (inactive) | 
9 | COc1ccc(C(=O)N2CCCCC2C(=O)Nc2ccc(-n3nc(C)cc3C)cc2)o1 (configuration not stated) |  | 23.8 µM (active)
10 | CCCc1c(-c2ccccc2F)ncn1Cc1ccccc1OC | -1.08% (inactive) | 
11 | COc1ccc(CCNC(=O)CS(=O)(=O)Cc2nc(-c3ccc(C)cc3)oc2C)cc1OC | -18.7% (inactive) | 
12 | COc1ccc(S(=O)(=O)Nc2ccc3cn[nH]c3c2)cc1[N+](=O)[O-] | -11.6% (inactive) | 
13 | CC(C)N1CCc2c(sc(NC(=O)Cc3ccccc3)c2C#N)C1 | -26% (inactive) | 
14 | Cc1ccc(-n2c(C)cc(C(=O)CN3C(=O)C(=O)N(C4CCCC4)C3=O)c2C)cc1 |  | 26.7 µM (active)
15 | COc1cccc(OC)c1C(=O)N1CCN(Cc2ccccc2F)CC1 | -14.6% (inactive) | 
16 | Nc1ccc(-c2nnc(-c3ccc(-c4ccccc4)cc3)o2)cc1 |  | 13.4 µM (active)
17 | Nc1nc(SCC(=O)Nc2ccc(Cl)c([N+](=O)[O-])c2)n[nH]1 | -3.6% (inactive) | 
18 | CCCNC(=S)N1CCC(NC(=O)c2ccc(OC)cc2)CC1 | -7.7% (inactive) | 
19 | COc1ccc(Sc2ccc(NC(=O)c3cccc(Cl)c3)cc2C#N)cc1 | 2.16% (inactive) | 
20 | CC(=O)Nc1ccc2nc(NC(=O)CS(=O)(=O)c3ccc(F)cc3)sc2c1 | -4.56% (inactive) | 
21 | CCOC(=O)c1ccccc1CN1C(=O)c2ccccc2S1(=O)=O | -6.41% (inactive) | 
22 | O=C(c1ccccc1F)N1CCN(S(=O)(=O)c2ccc(Br)cc2)CC1 | -0.788% (inactive) | 

Row | SMILES | max response, negative = inhibition | Potency
23 | CC(=O)c1cccc(NC(=S)N2CCCC2)c1 | -6.15% (inactive) | 
24 | CCN(CC)c1ncnc2c1ncn2[C@H]1CN(Cc2cccs2)C[C@@H](CO)O1 | 2.82% (inactive) | 
25 | Cc1ccc2c(c1)C(c1ccccc1)N(C(=O)c1ccc(F)cc1)CC(=O)N2 (configuration not stated) | -0.372% (inactive) | 
26 | CC1=NN(C(=O)c2ccccc2Br)C(O)(c2cccnc2)C1 (configuration not stated) | -6.62% (inactive) | 
27 | Nc1nc2ncccn2c1-c1ccccc1 | -5.06% (inactive) | 
28 | COc1ccc(C(=O)C(OP(=O)(OC)OC)c2ccccc2OC)cc1 (configuration not stated) | -7.71% (inactive) | 
29 | COc1ccc(-c2nnc(-c3ccc4ccccc4c3)o2)cc1 | -4.59% (inactive) | 
30 | CCOC(=O)N(C)c1c(CC)nc2c(OCc3ccccc3C(=O)OC)cccn12 | -14.2% (inactive) | 
31 | COC(=O)CCC(=O)N1CCCC(CO)(Cc2ccccc2)C1 (configuration not stated) |  | 21.2 µM (active)
32 | COc1cccc(-c2cnc3c(NC(C)=O)cc(-c4cc(F)ccc4OC)cn23)c1 | -5.58% (inactive) | 
33 | CC(C)CN1CCC1(C)C(=O)Nc1ccc(OC(F)F)cc1 (configuration not stated) | -0.833% (inactive) | 
34 | Cc1ccc(CNC(=O)c2cccnc2Cl)cc1 | -17.3% (inactive) | 
35 | CC(C)(C)S(=O)N1Cc2cc(C(=O)NCCCN3CCOCC3)nc(-c3cccc(-c4cc5ccccc5o4)c3)c2[C@H]1CCO (some centres not stated) | -5.28% (inactive) | 
36 | O=[N+]([O-])c1c(NCCO)cc(Sc2nc3ccccc3s2)c2nonc12 |  | 1.68 µM (active)
37 | O=C(c1cc(-c2ccc(F)cc2)on1)N1CCN(c2ccc(F)cc2)CC1 |  | 26.7 µM (active)
38 | CCOc1ccc(N(CC(=O)OC)S(=O)(=O)c2c(C)noc2C)cc1 |  | 26.7 µM (active)
39 | Clc1ccc(-c2cccc3nccn23)cc1 | -1.38% (inactive) | 
40 | COCCNC(=O)C1(C)CCCN(Cc2cccc(F)c2)C1 (configuration not stated) | -4.61% (inactive) | 
41 | C#CCOc1ccc(/C=C2/C(=O)NN(c3ccccc3)C2=O)cc1OC |  | 18.9 µM (active)
42 | COc1ccc(-c2cc(NC=O)c3ncc(-c4cc(OC)c(OC)c(OC)c4)n3c2)c(OC)c1 | -18.1% (inactive) | 
43 | COc1ccc(S(=O)(=O)NCC(=O)NCc2cc(=O)n(C)c(=O)n2C)cc1F | -15.2% (inactive) | 
44 | C=CCOc1ccc(/C=N/NC(=O)C(C)Sc2ccccn2)cc1OCC (configuration not stated) | -12.5% (inactive) | 

Row | SMILES | max response, negative = inhibition | Potency
45 | CC(C)C[C@H]1CN([C@@H](Cc2ccccc2)CN2CCC[C@@H]2CN2C(=O)C(=O)NC[C@@H]2Cc2ccc(O)cc2)C(=O)C(=O)N1CCc1ccccc1 | 0.344% (inactive) | 
46 | COc1ccccc1OCCOc1ccc(/C=C2\C(=N)N3N=C(C)SC3=NC2=O)cc1 | -15.8% (inactive) | 
47 | Cc1nc(C(F)(F)F)ccc1C(=O)N1CCC1(C)C(=O)NS(=O)(=O)c1ccc(F)cc1F (configuration not stated) | 1.72% (inactive) | 
48 | CC(C)c1ccc(CC(=O)N2CCC2(C)C(=O)NS(=O)(=O)c2ccc(C(C)(C)C)cc2)cc1 (configuration not stated) | -5.51% (inactive) | 
49 | CC1(C(=O)Nc2cccc3c2CCCC3)CCN1C(=O)C1(c2ccccc2)CC1 (configuration not stated) | 2.66% (inactive) | 
50 | O=C(c1ccc(F)cc1)n1c(=S)nc2ccccn21 |  | 26.7 µM (active)
51 | O=C(Nc1ccc(Cl)c(C(F)(F)F)c1)C1Cc2c(-c3ccccc3Oc3ccccc3)ccnc2O1 (configuration not stated) | -6% (inactive) | 
52 | O=C(NCCN1CCOCC1)/C(=C/c1ccc(F)cc1)NC(=O)c1ccccc1 | -12.8% (inactive) | 
53 | NS(=O)(=O)c1ccc(NC(=S)N2CCCC2)cc1 | -13.8% (inactive) | 
54 | O=c1oc2cc(O)ccc2cc1-c1ccc(F)cc1 |  | 3.36 µM (active)
55 | O=C(CSc1cccc2cccnc12)N/N=C/c1cccnc1 |  | 7.52 µM (active)
56 | O=C(CNC(=O)c1ccccc1)Oc1ccc([N+](=O)[O-])cc1 |  | 5.32 µM (active)
57 | Clc1c(OCCCn2ccnc2)ccc2ccccc12 | -25.1% (inactive) | 
58 | C=CCn1c(SCc2ccccc2)nc2c1c(=O)[nH]c(=O)n2C |  | 26.7 µM (active)
59 | O=C(COc1ccc(Cl)cc1[N+](=O)[O-])N1CCCCC1 | -4.72% (inactive) | 
60 | O=C(c1ccc(Oc2ccc(Cl)cc2)c([N+](=O)[O-])c1)N1CCCC1 | -8.04% (inactive) | 
61 | NS(=O)(=O)c1ccc(NC(=O)/C=C/c2ccccc2Cl)cc1 | 2.86% (inactive) | 
62 | O=C(Nc1ccc(S(=O)(=O)N2CCCCC2)cc1)C1CC(=O)N(c2ccc(F)cc2)C1 (configuration not stated) | -7.84% (inactive) | 
63 | CC(C)(C)Cc1c(C2CCCCC2)nc2ccc(Br)cn12 | 3.52% (inactive) | 
64 | CCOC(=O)N1CCN(C(=O)C[C@@H]2C[C@@]3(C(=O)OC)CC(C)(C)CC=C3N(Cc3ccco3)C2=O)CC1 | 2.41% (inactive) | 
65 | Cc1ccc(-n2c(Cc3cccs3)nnc2SCC(=O)OC(C)C)cc1 | -2.98% (inactive) | 
66 | CC1=CC(=C(C#N)c2nc3ccccc3s2)C=C(C)N1c1ccc(F)cc1F |  | 21.2 µM (active)

Row | SMILES | max response, negative = inhibition | Potency
67 | O=C(NC1CCCC1)C1c2ccccc2OCC(=O)N1CC(F)(F)F (configuration not stated) | -3.82% (inactive) | 
68 | O=C1Oc2ccccc2C(=O)/C1=C/c1ccccc1O |  | 2.67 µM (active)
69 | O=C(CCC(=O)OCc1ccc(Cl)cc1)Nc1ccccc1 | -4.01% (inactive) | 
70 | O=C(c1ccc(Cl)c(Cl)c1)N1CCCC1 | -20.7% (inactive) | 
71 | Cc1nn(C(=O)c2ccoc2C)c(N)c1-c1ccccc1 | -3.12% (inactive) | 
72 | O=C1NC(c2ccc(-c3ccccc3[N+](=O)[O-])o2)C(C(=O)c2ccc(Cl)cc2)C(O)(C(F)(F)F)N1 (configuration not stated) | -5.49% (inactive) | 
73 | COc1ccc(-c2cn(-c3ccc(OC)cc3)c(=S)[nH]2)cc1 |  | 21.2 µM (active)
74 | Cc1cc(Br)cn2c(Cc3ccccc3C(F)(F)F)c(-c3ccc(Cl)cc3)nc12 | 2.92% (inactive) | 
75 | COc1ccc(Cl)cc1NC(=O)CCS(=O)(=O)c1cc2c(cc1C)NC(=O)CO2 | -11.9% (inactive) | 
76 | Nc1nc(CSc2nnnn2-c2ccccc2)nc(Nc2ccccc2)n1 | 0.127% (inactive) | 
77 | CC(C)Sc1ncnc2c1cnn2-c1ccccc1 | 2.81% (inactive) | 
78 | COc1ccccc1-n1c(=S)[nH]c2c(sc(=S)n2-c2ccc(C)cc2C)c1=O |  | 6.7 µM (active)
79 | COc1ccc(-c2cc3c(c4c2ccn4C)C2CCC3C2)cn1 (configuration not stated) | -0.384% (inactive) | 
80 | CC(C)(C)C(=O)c1cnc(Nc2ccccc2)s1 | -4.38% (inactive) | 
81 | O=C(NCCN1CCN(C(=O)c2cccc([N+](=O)[O-])c2)CC1)C(=O)NCc1ccc(Cl)cc1 | 2.99% (inactive) | 
82 | COc1ccc(CCN2CC(C(=O)OCC(=O)NCc3ccccc3Cl)CC2=O)cc1OC (configuration not stated) | -3.96% (inactive) | 
83 | CCOC(=O)c1sc(=S)n2c1[nH]c(=O)c1ccc(C(=O)OC)cc12 |  | 6.7 µM (active)
84 | CCCCNC(=O)C1CCC(CNS(=O)(=O)c2ccc(NC(C)=O)cc2)CC1 (configuration not stated) | -1.34% (inactive) | 
85 | CCC(=O)N1CCC(C)(C(=O)Nc2cc(OC)c(OC)c(OC)c2)C1 (configuration not stated) | 4.76% (inactive) | 
86 | CN(C)/C=C/C(=O)c1ccccc1F | -6.3% (inactive) | 
87 | COC(=O)C1=CN(c2c(C)cc(C)cc2C)C(N)=C(C#N)C1c1cccc(F)c1 (configuration not stated) | 0.842% (inactive) | 
